Our source for the composite z-score and z-score values is PubChem BioAssay.

A short description of test [1]: binders of probe aFSTL3 on microarray, primary screen, stem cell growth factor project, biochemical, small-molecule microarray, fluorescence 635/667 (AID 1064).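 Further: measures binding of the biotinylated anti-FSTL3 antibody to printed compounds.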 Particulars: higher = more signal.
The nature of test [2]: binders from COS7 lysate, DM2A8 probe, primary screen, torsin A project, cell lysate, small-molecule microarray, fluorescence 635/667 (AID 1065). Particulars: higher = more signal, COS7 lysate expressing mutant human TOR1A.
The nature of test [3]: binders of probe aFGF2 on microarray, primary screen, stem cell growth factor project, biochemical, small-molecule microarray, fluorescence 635/667 (AID 1067).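 Further: measures binding of biotinylated aFGF2 protein to printed compounds on slides; z-score merges feature fluorescence and signal-to-noise across triplicate slides.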 As to conditions: higher = more signal.
A short description of test [4]: binders of probe aFGF10 on microarray, primary screen, stem cell growth factor project, biochemical, small-molecule microarray, fluorescence 635/667 (AID 1071).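 Further: score merges 667 nm spot intensity and signal to noise from triplicate slides.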 As to conditions: higher = more signal.
Test [5] concerns the target Neurogenic locus notch homolog protein 2 (Homo sapiens) (UniProt Q04721). The test is described as follows: Notch2 binders on small-molecule microarrays, primary screen, biochemical, small-molecule microarray, 635 nm fluorescence, stem cell growth factors (AID 1073). As to conditions: Notch2 binding, higher = more signal.
The target in test [6] is Pro-neuregulin-1, membrane-bound isoform (Homo sapiens) (UniProt Q02297). The test is described as follows: NRG1 binders on small-molecule microarrays, primary screen, psychiatric disease protein project, biochemical, small-molecule microarray, fluorescence 635/667 (AID 1075).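 Further: score combines 667 nm spot fluorescence with signal to noise.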 Particulars: NRG1 binding, 635 nm fluorescence, higher = more signal.
Pro-neuregulin-1, membrane-bound isoform (Homo sapiens), sequence (Q02297 whole entry, looked up, the tested form may be a part, canonical isoform): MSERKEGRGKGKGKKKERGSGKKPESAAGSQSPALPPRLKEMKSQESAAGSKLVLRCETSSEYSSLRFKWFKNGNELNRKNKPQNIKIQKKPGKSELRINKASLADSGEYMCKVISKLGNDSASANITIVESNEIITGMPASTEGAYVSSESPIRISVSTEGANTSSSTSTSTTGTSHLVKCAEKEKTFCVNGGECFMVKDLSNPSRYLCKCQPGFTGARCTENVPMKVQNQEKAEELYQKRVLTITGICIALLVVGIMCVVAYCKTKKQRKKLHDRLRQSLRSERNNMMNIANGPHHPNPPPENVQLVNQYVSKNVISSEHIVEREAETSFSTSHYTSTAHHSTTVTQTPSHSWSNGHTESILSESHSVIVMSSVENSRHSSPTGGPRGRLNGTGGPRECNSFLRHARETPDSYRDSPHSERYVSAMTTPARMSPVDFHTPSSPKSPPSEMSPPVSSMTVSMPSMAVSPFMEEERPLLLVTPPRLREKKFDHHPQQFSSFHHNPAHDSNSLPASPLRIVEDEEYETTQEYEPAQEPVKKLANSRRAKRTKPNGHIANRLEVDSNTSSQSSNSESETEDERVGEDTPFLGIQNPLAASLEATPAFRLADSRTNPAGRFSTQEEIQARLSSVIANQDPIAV
For test [7], the system named is Neuregulin-1 EGF-like domain. The test is described as follows: binders of neuregulin-1 EGF-like domain, primary screen, biochemical, small-molecule microarray, 635 nm fluorescence (AID 1081).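 Further: binding of the protein to compounds printed on small-molecule microarray slides.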 Particulars: small-molecule microarray binding, higher = more signal.
Test [8] can be described thus: FRG1 promoter luciferase signal modulators, primary screen, FRG1 inhibition for FSHD, cell-based, C2C12 myotubes, firefly/Renilla luciferase, luminescence (AID 1084). As to conditions: higher = more signal, called active from +8 up or from −8 down.
Test [9] can be described thus: binders of probe aFST on microarray, primary screen, stem cell growth factor project, biochemical, small-molecule microarray, fluorescence 635/667 (AID 1086).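 Further: score merges 667 nm fluorescence with signal-to-noise of each printed compound spot.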 Particulars: higher = more signal.
Test [10] can be described thus: binders of probe aHhip on microarray, primary screen, stem cell growth factor project, biochemical, small-molecule microarray, fluorescence 635/667 (AID 1087).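 Further: score merges spot fluorescence at 667nm with spot signal to noise ratio.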 Particulars: higher = more signal.
In test [11] the test system is PRMT1 (protein arginine N-methyltransferase 1). The test is described as follows: PRMT1 binders on small-molecule microarrays, primary screen, biochemical, small-molecule microarray, 635 nm fluorescence (AID 1088).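 Further: binding of Prmt1 protein to compounds spotted on small-molecule microarray slides.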 Particulars: small-molecule microarray binding, higher = more signal.
Test [12] in a line: yeast growth modulation, basal conditions, primary screen, YJM789 clinical isolate, OD600, 24 h (AID 1089).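 Further: growth of clinical yeast isolate S. cerevisiae YJM 789 seeded 1000 cells per well; test concentration not given here.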 As to conditions: S. cerevisiae YJM789 growth, higher = more signal, called active from +8 up or from −8 down.
The nature of test [13]: fission yeast growth modulation, primary screen, strain 972, OD600, 24 h, no modulator (AID 1090).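 Further: basal condition with compound alone and no growth modifier present; test concentration not given here.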 Particulars: S. pombe 972 growth, higher = more signal, called active from +8 up or from −8 down.
The nature of test [14]: S. cerevisiae growth modulation with rapamycin, primary screen, strain BY4716, OD600, 96 h (AID 1091). Further: test concentration not given here. As to conditions: higher = more signal, called active from +8 up or from −8 down.
In test [15] the target is Torsin-1A-interacting protein 2 (Homo sapiens) (UniProt Q8NFQ8). The test is described as follows: LULL1 binders on small-molecule microarray, primary screen, cell lysate, human LULL1 lysate, 635/667 nm fluorescence (AID 1092).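 Further: probe is lysate of COS7 cells overexpressing human LULL1; score merges per-feature 667 nm fluorescence with signal-to-noise.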 As to conditions: hLULL1 lysate binding, 635 nm fluorescence, higher = more signal.
Torsin-1A-interacting protein 2 (Homo sapiens), sequence (Q8NFQ8 whole entry, looked up): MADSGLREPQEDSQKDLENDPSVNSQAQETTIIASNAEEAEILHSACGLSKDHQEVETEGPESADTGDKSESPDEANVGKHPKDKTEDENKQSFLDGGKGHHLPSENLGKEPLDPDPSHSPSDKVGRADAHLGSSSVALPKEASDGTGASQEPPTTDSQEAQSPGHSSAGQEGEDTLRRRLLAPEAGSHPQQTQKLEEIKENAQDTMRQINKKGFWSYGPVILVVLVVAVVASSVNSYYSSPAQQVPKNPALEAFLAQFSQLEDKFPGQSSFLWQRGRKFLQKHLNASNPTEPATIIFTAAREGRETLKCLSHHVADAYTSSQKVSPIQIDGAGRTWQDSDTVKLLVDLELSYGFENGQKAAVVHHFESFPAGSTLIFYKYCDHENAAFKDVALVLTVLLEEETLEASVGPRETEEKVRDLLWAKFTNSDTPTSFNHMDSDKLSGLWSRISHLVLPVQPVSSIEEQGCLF
Test [16] in a line: E. coli growth modulation, two-sided OD650, primary screen, E. coli filamentation project, strain DRC41, 24 h (AID 1093).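 Further: MC1000 strain lacking acrAB efflux and sulA so SOS filamentation is blocked; test concentration not given here.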 As to conditions: OD650, 24 h, higher = more signal, called active from +8 up or from −8 down.
Test [17] is described as follows: small-molecule microarray binders of probe aLefty2, primary screen, biochemical, biotinylated probe, 635/667 nm fluorescence (AID 1094).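 Further: score merges spot fluorescence near 667 nm with spot signal-to-noise ratio.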 Particulars: higher = more signal.
The subject of test [18] is Noggin (protein binding on small-molecule microarray). The test is described as follows: Noggin binders on small-molecule microarray, primary screen, biochemical, 635/667 nm fluorescence (AID 1095).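 Further: score merges 667 nm feature fluorescence with signal to noise over triplicate slides.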 Particulars: 635 nm fluorescence, higher = more signal.
The target of test [19] is Neurogenic locus notch homolog protein 3 (Homo sapiens) (UniProt Q9UM47). The test is described as follows: NOTCH3 binders on small-molecule microarray, primary screen, biochemical, 635/667 nm fluorescence (AID 1096). As to conditions: NOTCH3 binding, 635 nm fluorescence, higher = more signal.
Neurogenic locus notch homolog protein 3 (Homo sapiens), sequence (Q9UM47 whole entry, looked up): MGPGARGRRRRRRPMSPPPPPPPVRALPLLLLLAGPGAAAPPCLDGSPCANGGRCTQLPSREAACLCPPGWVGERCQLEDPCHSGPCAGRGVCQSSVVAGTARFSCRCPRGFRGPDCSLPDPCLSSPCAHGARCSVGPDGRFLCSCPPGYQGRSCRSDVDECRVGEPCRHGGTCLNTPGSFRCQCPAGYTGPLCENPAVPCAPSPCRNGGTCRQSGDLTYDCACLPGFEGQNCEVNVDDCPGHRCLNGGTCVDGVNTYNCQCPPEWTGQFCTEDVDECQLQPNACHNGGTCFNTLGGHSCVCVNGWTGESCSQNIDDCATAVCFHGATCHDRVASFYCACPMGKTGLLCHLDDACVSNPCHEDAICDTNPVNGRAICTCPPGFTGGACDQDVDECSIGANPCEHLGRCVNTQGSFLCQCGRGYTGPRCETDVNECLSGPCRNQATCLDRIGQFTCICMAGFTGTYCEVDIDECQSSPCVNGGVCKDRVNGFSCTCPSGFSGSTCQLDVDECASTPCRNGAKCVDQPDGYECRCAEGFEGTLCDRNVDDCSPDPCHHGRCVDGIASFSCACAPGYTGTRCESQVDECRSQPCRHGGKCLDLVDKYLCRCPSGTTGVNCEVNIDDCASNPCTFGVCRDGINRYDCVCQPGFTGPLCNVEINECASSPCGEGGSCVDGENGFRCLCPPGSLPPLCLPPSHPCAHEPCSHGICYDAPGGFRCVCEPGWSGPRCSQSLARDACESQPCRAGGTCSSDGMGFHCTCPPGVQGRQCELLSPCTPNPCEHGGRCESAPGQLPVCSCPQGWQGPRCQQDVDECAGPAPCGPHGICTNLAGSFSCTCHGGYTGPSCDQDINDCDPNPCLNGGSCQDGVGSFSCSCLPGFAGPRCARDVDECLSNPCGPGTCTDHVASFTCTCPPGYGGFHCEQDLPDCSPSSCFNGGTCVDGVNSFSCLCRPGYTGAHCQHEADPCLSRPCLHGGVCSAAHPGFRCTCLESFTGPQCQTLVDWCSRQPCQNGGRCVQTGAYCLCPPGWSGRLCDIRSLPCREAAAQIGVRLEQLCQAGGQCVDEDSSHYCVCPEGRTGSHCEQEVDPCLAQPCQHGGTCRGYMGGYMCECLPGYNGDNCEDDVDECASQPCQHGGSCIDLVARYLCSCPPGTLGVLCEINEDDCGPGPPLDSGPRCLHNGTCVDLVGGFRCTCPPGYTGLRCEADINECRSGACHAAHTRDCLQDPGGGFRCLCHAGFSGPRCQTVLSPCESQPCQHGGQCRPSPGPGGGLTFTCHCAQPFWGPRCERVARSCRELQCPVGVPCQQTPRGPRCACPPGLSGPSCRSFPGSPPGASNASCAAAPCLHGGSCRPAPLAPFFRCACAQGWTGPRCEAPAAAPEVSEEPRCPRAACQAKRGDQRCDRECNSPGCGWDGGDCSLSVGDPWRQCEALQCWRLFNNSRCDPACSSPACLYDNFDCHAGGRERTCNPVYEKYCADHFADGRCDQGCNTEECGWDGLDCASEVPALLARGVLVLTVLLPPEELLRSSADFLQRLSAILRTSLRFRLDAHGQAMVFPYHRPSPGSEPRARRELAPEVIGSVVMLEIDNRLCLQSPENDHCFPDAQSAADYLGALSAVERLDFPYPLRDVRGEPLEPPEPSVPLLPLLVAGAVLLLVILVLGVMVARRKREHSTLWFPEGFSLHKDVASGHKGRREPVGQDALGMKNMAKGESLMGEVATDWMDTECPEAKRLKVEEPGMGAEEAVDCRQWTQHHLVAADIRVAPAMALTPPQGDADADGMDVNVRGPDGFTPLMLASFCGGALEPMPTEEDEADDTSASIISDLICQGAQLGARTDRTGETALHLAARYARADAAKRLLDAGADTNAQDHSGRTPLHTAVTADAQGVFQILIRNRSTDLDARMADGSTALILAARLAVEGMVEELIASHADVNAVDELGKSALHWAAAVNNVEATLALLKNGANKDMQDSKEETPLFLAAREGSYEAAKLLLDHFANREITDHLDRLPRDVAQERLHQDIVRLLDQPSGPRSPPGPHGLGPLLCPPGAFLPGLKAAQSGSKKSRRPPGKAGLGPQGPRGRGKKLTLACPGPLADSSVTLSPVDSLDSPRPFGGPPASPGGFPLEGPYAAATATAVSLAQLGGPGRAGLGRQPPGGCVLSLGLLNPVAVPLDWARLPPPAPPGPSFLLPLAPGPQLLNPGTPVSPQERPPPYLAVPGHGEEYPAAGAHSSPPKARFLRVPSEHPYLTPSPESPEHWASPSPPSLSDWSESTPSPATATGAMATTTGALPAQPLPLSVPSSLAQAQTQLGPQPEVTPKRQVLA
Test [20] is described as follows: small-molecule microarray binders of probe aEGFR, primary screen, biochemical, biotinylated probe, 635/667 nm fluorescence (AID 1097).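 Further: probe is a biotinylated anti-EGFR antibody binding compounds printed on slides; score combines fluorescence near 667 nm and signal to noise of each spot.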 Particulars: higher = more signal.

Calls of active or inactive are those of the source.

As for `CC(C)(C)OC(=O)CC[C@@]12N=C(c3ccc(OCCCO)cc3)O[C@@H]1c1ccccc1N(Cc1ccccc1)C2=O`, the composite z-score is 0.96 in test [1]; 0.842 in test [2]; -0.0481 in [3]; -0.422 in test [4]; 0.246 in [5]; 0.778 in test [6]. The composite z-score in test [7] is 1.21; in [9], 0.439; in [10], -0.0645; in test [11], 1.32; in test [15] it was 3.26; in test [17] it was 0.0622. For the same molecule, the results for the composite z-score in [18], in [19] and in test [20] were 0.753, 1.05 and -0.0497, respectively. The z-score was -3.31 (inactive) in test [8]; 0.0492 (inactive) in [12]; -1.2 (inactive) in test [13]; 3.98 (inactive) in test [14]; 1.55 (inactive) in test [16].
Consider `COC(=O)C1=CC(c2ccc(CO)cc2)=CC(C2CC2)N(C)C=C1C(=O)OC` (stereo not given), for which the composite z-score is 0.315 in test [1]; 0.903 in test [2]; -0.0538 in test [3]; -0.0649 in [4]; 0.115 in test [5]; 1.61 in test [6]. Further, the composite z-score in test [7] was 0.97; in [9], 0.0593; in test [10], -0.0994; in [11], 1.31; in test [15], 2.6; in [17], -0.141. Further, the composite z-score in test [18] is -0.946; in test [19] it was -0.464; in test [20] it was -0.154. Besides, the z-score was -1.67 (inactive) in test [8]; -5.61 (inactive) in [12]; -4.93 (inactive) in test [13]; -2.41 (inactive) in [14]; 0.585 (inactive) in test [16].
As for `C=CCN1C(=O)[C@@]2(O[C@@H](CCO)[C@H]([Si](C)(C)c3ccc(OC)cc3)[C@H]2C)c2cc(N(C=O)c3ccccc3)ccc21`, the composite z-score in [1] is 0.156; in test [2], 0.24; in test [3], -0.125; in test [4] it was 0.461; in test [5] it was 0.555; in [6], 0.657. In addition, the composite z-score turned out to be 0.904 in test [7]; 0.143 in test [9]; 0.154 in test [10]; 1.11 in test [11]; 0.586 in test [15]; 0.0183 in test [17]. Moreover, the composite z-score is 0.366 in [18], 0.259 in test [19] and -0.0304 in [20]. Also, the z-score in [8] was -1.06 (inactive); in test [12], 0.551 (inactive); in test [13] it was -0.67 (inactive); in test [14], 21 (active); in test [16], 1.85 (inactive).
With `C=C(COC)/C(=C/C[C@H](OC(C)=O)c1ccc(CO)o1)c1cnc2ccccc2c1`, the composite z-score was -0.17 in test [1]; 1.29 in [2]; -0.0316 in test [3]; 0.665 in test [4]; 1.4 in test [5]; 0.64 in test [6]. For the same molecule, the composite z-score in test [7] was 1.01; in test [9], 0.314; in [10], -0.0024; in test [11], 1.41; in [15] it was 2.48; in test [17] it was -0.0208. For the same molecule, the composite z-score in [18] is 1.55; in [19], 1.04; in [20] it was -0.0616. Besides, the z-score is -0.524 (inactive) in test [8]; -0.342 (inactive) in [12]; -0.897 (inactive) in test [13]; -1.06 (inactive) in test [14]; 1.15 (inactive) in test [16].
Take `CC(CO)N1C(=O)[C@@H]2C3C(=O)OCCC/C=C\[C@H]3OC23C=CCN(Cc2ccccc2)C(=O)[C@@H]13` (stereo not given in full): the composite z-score in [1] is 0.418; in test [2], -0.338; in test [3], -0.143; in test [4], -0.486; in [5], -0.847; in test [6], -0.512. In addition, the composite z-score in test [7] is 0.18; in [9], -0.0745; in [10], -0.0239; in test [11] it was 0.432; in [15], -0.0166; in test [17] it was -0.16. In addition, the results for the composite z-score in [18], in [19] and in [20] were -0.545, -0.505 and -0.186, respectively. Further, the z-score in [8] was 0.227 (inactive); in [12] it was -0.537 (inactive); in [13] it was -2.16 (inactive); in test [14], -0.875 (inactive); in [16], 2.31 (inactive).
